The results in this text go back to PubChem BioAssay (NCATS).

The structures appear in SMILES notation. Where “and” joins values, the source holds several entries; their conditions need not be identical. Equal entries are not always repeated. Records with an inconclusive call do not appear. More than one record can exist for a structure, and the calls need not agree. Calls of active or inactive are those of the source. Unless noted, calls follow the shape of the dose curve; as a rule, active = well fitted curve in either direction with a large enough effect (not every such curve was filed as active); inconclusive = small, poorly fitted or top-dose-only effect, or another doubt; inactive = flat fitted curve, though single readings scatter.

Assay [1] has as its target Cytochrome P450 1A2 (Homo sapiens) (UniProt P05177). Put plainly: p450-cyp1a2 (AID 410; calls by dose curve; also: potency is read from the fitted curve at half-maximal effect;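 as to activity change, negative = inhibition: -100% = full effect of reference inhibitor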). The essentials: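 Human CYP1A2 (20nM) demethylated Luciferin-ME at its Km (100uM) in 100mM KPO4. After 10 min compound preincubation, NADPH regeneration ran the reaction 60 min at room temperature. Luciferin was read by luminescence, normalized to 57 uM furafylline.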
Assay [2] can be described thus: NFAT Signaling Pathway (AID 444).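 Also: carbachol stimulus at about its EC50 of 1 µM final; % is scaled to controls: 0 for no effect and ±100 for the full control effect.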 The settings on record: Jurkat NFAT-bla M1, carbachol, beta-lactamase ratio, 5 h. The essentials:
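Jurkat cells with NFAT-driven β-lactamase reporter and co-expressed M1 receptor, stimulated with carbachol (final 1 uM, ~EC50), compound titration, 5 h at 37 °C. CCF4 loaded 1 h at RT; 460/530 nm ratio gave %activity and AC50.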

The nature of assay [3]: Stat Signaling Pathway (AID 446).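 Also: ME-180 cervical cancer cells given 40 pM IL-6 alongside compound; SIE-controlled beta-lactamase reporter measured as 460/530 nm FRET emission ratio; % is scaled to controls: 0 for no effect and ±100 for the full control effect.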 The settings on record: ME-180 SIE beta-lactamase reporter, IL-6 stimulated, 5 h; at 38 µM (top of the series) unless noted. The procedure, abridged: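 Screening format detects activators and inhibitors alike: ME-180 SIE-bla cells stimulated at 40 pM IL-6 for 5 hrs with compound, then dual-emission beta-lactamase read at 405 nm excitation.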

Assay [4] addresses Glucocorticoid receptor (Homo sapiens) (UniProt P04150). Put plainly: GR-GFP Redistribution (AID 450;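 active = compounds whose dose series gives a full or clear partial fitted curve of increased nuclear translocation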; also: potency is read from the fitted curve at half-maximal effect). The settings on record: U2OS GR-GFP nuclear translocation, laser cytometry, 2 h.
Assay [5] shares this target. Put plainly: GR-EFC Redistribution (AID 451; calls by dose curve; also: potency is read from the fitted curve at half-maximal effect). Particulars: CHO-K1 GR-EFC translocation, beta-gal luminescence, 2 h. The essentials:
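CHO-K1 cells expressing nuclear EA and GR-ED fragments of b-gal; compounds titrated up to 46 uM final, 2 h at 37 C. GR nuclear translocation read as complemented b-gal luminescence after 1 h RT detection.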

Assay [6] concerns the target Mitogen-activated protein kinase 10 (Mus musculus) (UniProt Q61831). Put plainly: JNK3 AlphaScreen Assay (AID 530).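 Also: kinase came from lysate of stimulated human HepG2 cells; signal reports phosphorylation of biotinylated GST-cJun 1-79 at Ser73 with 10 µM ATP; % is scaled to controls: 0 for no effect and ±100 for the full control effect.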 The essentials:
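qHTS format: compounds tested as titrations against IL-1beta/TNF-alpha-activated HepG2 lysate JNK3 with biotin-GST-cJun substrate and 10 uM ATP at room temperature. Loss of anti-phospho-cJun AlphaScreen signal indicates inhibition.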
For orientation: Alpha assays give light when donor and acceptor beads are brought close together.

The mark [7] stands for this setting: at 38 µM (top of the series) unless noted.

Glucocorticoid receptor (Homo sapiens), sequence (P04150 whole entry, looked up): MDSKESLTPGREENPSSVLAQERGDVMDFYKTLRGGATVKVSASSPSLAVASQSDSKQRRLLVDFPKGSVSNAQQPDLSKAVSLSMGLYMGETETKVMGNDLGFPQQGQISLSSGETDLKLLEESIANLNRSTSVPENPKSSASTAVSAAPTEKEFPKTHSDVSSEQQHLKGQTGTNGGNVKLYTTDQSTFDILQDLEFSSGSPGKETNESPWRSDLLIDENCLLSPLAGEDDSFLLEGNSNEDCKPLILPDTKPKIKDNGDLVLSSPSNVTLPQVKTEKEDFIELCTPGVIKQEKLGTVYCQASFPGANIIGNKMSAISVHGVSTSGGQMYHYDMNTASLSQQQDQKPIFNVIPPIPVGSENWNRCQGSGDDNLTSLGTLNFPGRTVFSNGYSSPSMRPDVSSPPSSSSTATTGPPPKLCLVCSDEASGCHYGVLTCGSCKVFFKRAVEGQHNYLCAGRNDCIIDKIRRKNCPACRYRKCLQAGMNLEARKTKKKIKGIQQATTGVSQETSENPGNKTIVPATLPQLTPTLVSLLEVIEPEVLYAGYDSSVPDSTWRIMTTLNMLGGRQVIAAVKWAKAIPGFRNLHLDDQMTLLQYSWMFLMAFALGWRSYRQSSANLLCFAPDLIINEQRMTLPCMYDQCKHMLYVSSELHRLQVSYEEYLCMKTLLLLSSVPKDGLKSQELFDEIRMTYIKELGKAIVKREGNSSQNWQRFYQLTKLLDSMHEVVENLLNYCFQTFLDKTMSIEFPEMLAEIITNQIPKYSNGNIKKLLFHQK
Cytochrome P450 1A2 (Homo sapiens), sequence (P05177 whole entry, looked up): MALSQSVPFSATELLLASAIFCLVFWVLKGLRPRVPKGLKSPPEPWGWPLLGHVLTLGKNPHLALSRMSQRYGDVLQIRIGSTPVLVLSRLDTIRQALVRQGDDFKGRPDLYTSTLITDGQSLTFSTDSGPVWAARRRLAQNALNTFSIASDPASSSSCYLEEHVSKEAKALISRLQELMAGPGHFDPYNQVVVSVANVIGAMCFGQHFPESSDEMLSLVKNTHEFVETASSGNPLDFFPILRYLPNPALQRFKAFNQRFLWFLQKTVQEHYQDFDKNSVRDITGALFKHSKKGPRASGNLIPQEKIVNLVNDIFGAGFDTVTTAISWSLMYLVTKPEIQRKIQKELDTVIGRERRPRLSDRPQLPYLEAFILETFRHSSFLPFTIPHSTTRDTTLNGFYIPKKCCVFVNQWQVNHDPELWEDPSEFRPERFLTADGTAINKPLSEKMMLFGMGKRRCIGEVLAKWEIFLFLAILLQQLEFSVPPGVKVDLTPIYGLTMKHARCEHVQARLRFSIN

Consider `COc1ccc(-c2ccc(N)[n+](CCCC(=O)O)n2)cc1`, for which the Potency entry in assay [1] was “inactive”. Also, the activity change, negative = inhibition is 1.69% (inactive) in assay [2] (at 17.2 µM (top of the series)) and 4.41% (inactive) in assay [2] (at 38 µM (top of the series)). For the same compound, the activity, negative = inhibition in assay [3] was 5.04% [at 17.2 µM] (inactive). In addition, the Potency in assay [4] was > 46 µM (inactive) and > 20.6 µM (inactive); in assay [5] it was > 46 µM (inactive) and > 20.6 µM (inactive). Besides, the result in assay [6] was inactive.

For `Nc1ccc(N2C(=O)c3ccccc3C2=O)c(Cl)c1`, the Potency result in assay [1] is “inactive”. Besides, the activity change, negative = inhibition in assay [2] (setting [7]) is 7.18% (inactive). The Potency in assay [4] is > 46 µM (inactive). Besides, the result in assay [6] was inactive.

With `CN(C)CCCc1cc(C(=O)Nc2ccc(-c3ccncc3)cc2)ccc1O`, the Potency was 39.8 µM (active) in assay [1] and > 46 µM (inactive) in assay [4]. For the same compound, the compound was called inactive in assay [6].

`O=c1[nH]c2ccccc2c2ccccc12`: the Potency in assay [1] was 0.251 µM (active); in assay [4] it was > 46 µM (inactive); in assay [5], > 46 µM (inactive). Moreover, the activity change, negative = inhibition in assay [2] (setting [7]) was 8.86% (inactive). Further, in assay [3], the activity, negative = inhibition is -7.28% (inactive). Further, in assay [6], the outcome was inactive.

For `C[C@H](NC(=O)/C(C#N)=C/c1ccc(O)c(O)c1)c1ccccc1`, the Potency was 31.6 µM (active) and 15.8 µM (active) in assay [1]; > 46 µM (inactive) in assay [4]; > 46 µM (inactive) in assay [5]. In addition, the activity change, negative = inhibition in assay [2] (setting [7]) is -20.6% (inactive) and -13.5% (inactive). Further, in assay [3], the activity, negative = inhibition was -15.4% (inactive).

As for `CC[C@H](NC(=O)c1c(C)c(-c2ccccc2)nc2ccccc12)c1ccccc1`, the Potency result in assay [1] is “inactive and 7.94 µM (active)”; in assay [4] it was > 46 µM (inactive). In addition, the activity change, negative = inhibition in assay [2] (setting [7]) is 2.54% (inactive). The compound was called inactive in assay [6].

Consider `CC(C)(C)c1cc(/C=C(\C#N)C(N)=S)cc(C(C)(C)C)c1O`, for which the Potency is 12.6 µM (active) in assay [1], > 46 µM (inactive) in assay [4] and > 46 µM (inactive) in assay [5]. In addition, in assay [2] (setting [7]), the activity change, negative = inhibition is -95.5% (active).

In the case of `COc1cc2c(CCNC(C)=O)c[nH]c2cc1O`, the Potency was 31.6 µM (active) in assay [1], > 46 µM (inactive) in assay [4] and > 46 µM (inactive) in assay [5]. Further, the activity change, negative = inhibition in assay [2] (setting [7]) is 3.14% (inactive). The result in assay [6] was inactive.

For `CCc1ccc2c(-c3cccc(Cl)c3)nc(=O)n(CC)c2n1`, the Potency in assay [1] is 0.126 µM (active); in assay [4], > 46 µM (inactive); in assay [5], > 46 µM (inactive). For the same compound, the outcome in assay [6] was inactive.

Turning to `O=C1Cc2c([nH]c3ccc(Br)cc23)-c2ccccc2N1`, the Potency was 1.26 µM (active) and 158 nM (active) in assay [1]; > 46 µM (inactive) in assay [4]; > 46 µM (inactive) in assay [5]. Also, the activity change, negative = inhibition in assay [2] (setting [7]) was -74.4% (active). Besides, the activity, negative = inhibition in assay [3] was -29.2% (active). For the same compound, the call in assay [6] was inactive.

For the compound `CC(N)=O`, in assay [1], the Potency entry is “inactive”. In addition, the activity change, negative = inhibition in assay [2] (setting [7]) is -6.62% (inactive). In addition, the activity, negative = inhibition in assay [3] was 13.9% (inactive). The Potency in assay [4] was > 46 µM (inactive). Moreover, the compound was called inactive in assay [6].

With `O=S(=O)(c1cccc2c(Cl)cccc12)N1CCCNCC1`, the results for the Potency in assay [1], in assay [4] and in assay [5] were 15.8 µM (active), > 46 µM (inactive) and > 46 µM (inactive), respectively. Moreover, the activity change, negative = inhibition in assay [2] (setting [7]) is 3.5% (inactive). For the same compound, in assay [3], the activity, negative = inhibition was -1.55% (inactive). For the same compound, the compound was classed as inactive in assay [6].

On to `O=c1oc(Cl)c(Cl)c2ccccc12`, for which the Potency was 1 µM (active) in assay [1], > 46 µM (inactive) in assay [4] and > 46 µM (inactive) in assay [5]. Besides, the activity change, negative = inhibition in assay [2] (setting [7]) is -53.3% (active). For the same compound, the activity, negative = inhibition in assay [3] is 22.3% (active). Further, the compound was classed as inactive in assay [6].

On to `CCCCOC(=O)NS(=O)(=O)c1sc(CC(C)C)cc1-c1ccc(Cn2c(CC)nc3c(C)cc(C)nc32)cc1`, for which the Potency in assay [1] is 31.6 µM (active); in assay [4], > 46 µM (inactive); in assay [5], > 46 µM (inactive).

With `Fc1ccc(CN(C2=NCCN2)c2c(Cl)cccc2Cl)cc1`, the Potency entry in assay [1] is “inactive”. Also, the activity change, negative = inhibition in assay [2] (setting [7]) was -21.2% (inactive). Besides, the activity, negative = inhibition in assay [3] was -4.64% (inactive). The Potency in assay [4] and in assay [5] was > 46 µM (inactive) in each case. The call in assay [6] was inactive.

Consider `CN(C)S(=O)(=O)c1ccc2c(c1)/C(=C/c1cc3c([nH]1)CCCC3)C(=O)N2`, for which the Potency was 0.316 µM (active) in assay [1] and > 46 µM (inactive) in assay [5]. Further, the activity, negative = inhibition in assay [3] was -60.7% (active). Also, the compound was classed as inactive in assay [6].

For `C=CCn1c(=O)c2c(nc(-c3ccc(S(=O)(=O)O)cc3)n2C)n(C)c1=O`, the Potency result in assay [1] was “inactive”. The activity change, negative = inhibition in assay [2] (setting [7]) is -1.07% (inactive). Also, the activity, negative = inhibition in assay [3] is 20.8% (inactive). Besides, the Potency in assay [4] and in assay [5] was > 46 µM (inactive) throughout.

In the case of `C#CCn1c(=O)c2c(ncn2C)n(C)c1=O`, the Potency entry in assay [1] was “inactive”. In addition, the activity change, negative = inhibition in assay [2] (setting [7]) is 5.67% (inactive). Further, the activity, negative = inhibition in assay [3] is 16.8% (inactive). Also, the Potency in assay [4] was > 46 µM (inactive).

Turning to `N[C@H](C(=O)O)[C@H](O)C(=O)O`, the Potency in assay [4] and in assay [5] was > 46 µM (inactive) each time. In addition, the result in assay [6] was inactive.

As to `Oc1cc(O)c2c(c1)O[C@H](c1ccc(O)c(O)c1)[C@@H](O)C2`, the Potency in assay [4] and in assay [5] was > 46 µM (inactive) each time. The outcome in assay [6] was inactive.

As for `CCCc1c(-c2ccc(O)cc2)nn(-c2ccc(O)cc2)c1-c1ccc(O)cc1`, in assay [4], the Potency was > 46 µM (inactive). In assay [6], the outcome was inactive.

For `NCCNS(=O)(=O)c1cccc2c(Cl)cccc12`, the Potency in assay [4] and in assay [5] was > 46 µM (inactive) in each case.

For the compound `C/C(=C\c1ccc(C(=O)O)cc1)c1ccc2c(c1)C(C)(C)CCC2(C)C`, the Potency in assay [4] and in assay [5] was > 46 µM (inactive) throughout. Besides, in assay [6], the compound was classed as inactive.

For `CCCCCCCC/C=C\CCCCCCCC(=O)NCCc1ccc(O)c(O)c1`, the activity, negative = inhibition in assay [3] was 0.267% (inactive). In addition, the Potency in assay [4] and in assay [5] was > 46 µM (inactive) each time.

Regarding `CC1CCN(CC[C@H]2CCCN2S(=O)(=O)c2cccc(O)c2)CC1`, the Potency in assay [4] and in assay [5] was > 46 µM (inactive) in each case. Besides, in assay [6], the outcome was inactive.

With `COC(=O)[C@H](NC(=O)c1cc(-c2ccccc2)nc2ccccc12)c1ccccc1`, the Potency in assay [4] and in assay [5] was > 46 µM (inactive) each time. Moreover, the compound was classed as inactive in assay [6].

On to `O=C(O)C1=CCCN(CCON=C(c2ccccc2)c2ccccc2)C1`, for which, in assay [2] (setting [7]), the activity change, negative = inhibition was -1.26% (inactive). Further, the activity, negative = inhibition in assay [3] is -1.1% (inactive). In addition, the Potency in assay [4] and in assay [5] was > 46 µM (inactive) each time. Moreover, the compound was classed as inactive in assay [6].

Regarding `COc1ccc(CCN(C)CCc2ccc(OC)c(OC)c2)cc1OC`, the activity change, negative = inhibition in assay [2] (setting [7]) was -20.2% (inactive). Moreover, in assay [3], the activity, negative = inhibition is -14.4% (inactive). Also, the Potency in assay [4] and in assay [5] was > 46 µM (inactive) in each case. Besides, the compound was classed as inactive in assay [6].

As to `CCCn1c(=O)c(C)cn2nc(N)nc12`, the Potency in assay [4] and in assay [5] was > 46 µM (inactive) in each case. In assay [6], the result was inactive.

Turning to `CCCCCC[C@@H]([C@@H](C)O)n1cnc2c(N)ncnc21`, the Potency in assay [4] and in assay [5] was > 46 µM (inactive) throughout. For the same compound, in assay [6], the compound was classed as inactive.

Take `CCCC(=O)NCCc1c2n(c3ccc(OC)cc13)CCCc1ccccc1-2`: the activity change, negative = inhibition in assay [2] (setting [7]) is -6.48% (inactive). Also, the Potency in assay [4] is > 46 µM (inactive). For the same compound, in assay [6], the compound was called inactive.

Regarding `N=C(N)c1ccc(OCCCCCOc2ccc(C(=N)N)cc2)cc1` (tested in a mixture with another compound), in assay [3], the activity, negative = inhibition was -3.59% (inactive). For the same compound, the Potency in assay [4] and in assay [5] was > 46 µM (inactive) in each case. Also, in assay [6], the result was inactive.

For `CNCCNS(=O)(=O)c1cccc2cnccc12`, the activity change, negative = inhibition in assay [2] (setting [7]) is -11.3% (inactive). For the same compound, the Potency in assay [4] and in assay [5] was > 46 µM (inactive) in each case.

As to `COCc1nc2c([nH]1)c(=O)n(C)c(=O)n2CC(C)C`, the activity change, negative = inhibition in assay [2] (setting [7]) was 9.41% (inactive). Moreover, in assay [3], the activity, negative = inhibition is -22% (inactive). For the same compound, the Potency in assay [4] and in assay [5] was > 46 µM (inactive) throughout. For the same compound, the outcome in assay [6] was inactive.

In the case of `N[C@@H](CS(=O)O)C(=O)O`, in assay [4], the Potency was > 46 µM (inactive).

`CN[C@H](CC(=O)O)C(=O)O`: in assay [2] (setting [7]), the activity change, negative = inhibition was 0.454% (inactive). Besides, the activity, negative = inhibition in assay [3] is 2.84% (inactive). Further, the Potency in assay [4] and in assay [5] was > 46 µM (inactive) in each case. Further, the result in assay [6] was inactive.
